{"source": "paper PMC7826789", "about": "(International Journal of Molecular Sciences, 2021);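 note: KINOMEscan scanMAX binding as percent activity remaining versus control; lower means stronger binding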", "data": [{"system": "T1, TIE2", "T1 construct": "gene TEK", "details": "Compound Concentration (nM):1000", "units": {"Percent Control": "%"}, "values": [{"smiles": "NS(=O)(=O)c1ccc(Nc2ncc(-c3ccccc3)o2)cc1", "note": "[GW572399X]", "Percent Control": 100}, {"smiles": "CCS(=O)(=O)c1ccc(OC)c(Nc2ncc(-c3cccc(OC)c3)o2)c1", "note": "[GW580509X]", "Percent Control": 100}, {"smiles": "C[C@@H](Oc1cc(-n2cnc3ccc(OC4CCN(C)CC4)cc32)sc1C(N)=O)c1ccccc1Cl", "note": "[GSK579289A]", "Percent Control": 69}, {"smiles": "COc1cc2ncn(-c3cc(O[C@H](C)c4ccccc4Cl)c(C(N)=O)s3)c2cc1OC", "note": "[GSK237701A]", "Percent Control": 97}, {"smiles": "O=C1Nc2ccc(C(=O)c3ccco3)cc2C1=Cc1cc(Cl)c(O)c(Cl)c1", "note": "[GW406108X]", "Percent Control": 100}, {"smiles": "Cc1cc(O)cc(C)c1/C=C/c1cncc(C(N)=O)c1", "note": "[GW435821X]", "Percent Control": 100}, {"smiles": "COc1cc(/C=N/Nc2ncnc3[nH]ncc23)ccc1O", "note": "[GW578748X]", "Percent Control": 100}, {"smiles": "COc1cc(C=NNc2ncnc3c2cnn3-c2ccccc2)ccc1O", "note": "[GW513184X]", "Percent Control": 65}, {"smiles": "NS(=O)(=O)c1ccc(N/N=C2\\C(=O)Nc3ccc(C(=O)NCCc4c[nH]cn4)cc32)cc1", "note": "[GW300660X]", "Percent Control": 100}, {"smiles": "Cl.O=C(Nc1ccc(Oc2ccc3[nH]c(NC(=O)c4ccco4)nc3c2)cc1)Nc1cc(C(F)(F)F)ccc1F", "note": "[GW683134A]", "Percent Control": 1.9}, {"smiles": "CN(C)CCNC(=O)Nc1ccc(N(C)c2ccnc(Nc3ccc(CS(C)(=O)=O)cc3)n2)cc1.Cl", "note": "[GW830900A]", "Percent Control": 100}, {"smiles": "CCn1c(-c2nonc2N)nc2c(C#CC(C)(C)O)nc(OCCNC)cc21.Cl", "note": "[GSK949675]", "Percent Control": 96}, {"smiles": "NS(=O)(=O)c1ccc(N/N=C2\\C(=O)Nc3ccc(C(=O)NCc4ccncc4)cc32)cc1", "note": "[GW300657X]", "Percent Control": 100}, {"smiles": "Cl.O=S1CCN(Cc2ccc(-c3ccc4ncnc(Nc5ccc(OCc6ccccc6)c(F)c5)c4c3)o2)CC1", "note": "[GW576924A]", "Percent Control": 100}, {"smiles": "Cl.O=C(O[C@H]1CN[C@H](C#Cc2cc3ncnc(Nc4ccc5c(cnn5Cc5ccccc5)c4)c3s2)C1)N1CCOCC1", "note": "[GSK200398A]", "Percent Control": 100}]}, {"system": "TLK1", "details": "Compound Concentration (nM):1000", "units": {"Percent Control": "%"}, "values": [{"smiles": "CN1CCN(C(=O)c2ccc(NC(=O)Nc3ccc(N(C)c4ccnc(Nc5ccc(CS(C)(=O)=O)cc5)n4)cc3)cc2)CC1.Cl", "note": "[GW830263A]", "Percent Control": 86}, {"smiles": "COc1cc2ncnc(Nc3ccc4c(cnn4Cc4ccccc4)c3)c2cc1OC.Cl", "note": "[GW282449A]", "Percent Control": 100}, {"smiles": "CC1=C(C(=O)Nc2ccc3[nH]ncc3c2)C(c2ccc3ccccc3c2)CC(=O)N1", "note": "(centres unmarked) [GSK270822A]", "Percent Control": 89}, {"smiles": "O=C(Nc1n[nH]c2nc(-c3ccc(O)cc3)c(Br)cc12)C1CC1", "note": "[SB-725317]", "Percent Control": 100}, {"smiles": "CCS(=O)(=O)c1ccc(OC)c(Nc2ncc(-c3cccc(F)c3)o2)c1", "note": "[GW621970X]", "Percent Control": 100}, {"smiles": "COc1ccc2cc(-c3c(-c4ccncc4)nc(-c4ccc(S(C)(=O)=O)cc4C)n3C)ccc2c1", "note": "[SB-633825]", "Percent Control": 94}, {"smiles": "COc1ccccc1-c1cc(/C=C2\\C(=O)Nc3ncc(Br)cc32)cc(Br)c1O", "note": "[GW442130X]", "Percent Control": 100}, {"smiles": "CN(C)c1cc2c(Nc3ccc4c(cnn4Cc4ccccc4)c3)ncnc2cn1", "note": "[GW282974X]", "Percent Control": 78}, {"smiles": "COc1ccc2[nH]c3c4[nH]c5ccc(OC)cc5c4c4c(c3c2c1)C(=O)NC4=O", "note": "[GW296115X]", "Percent Control": 100}, {"smiles": "COc1cccc(-n2ncc3c(N/N=C/c4ccncc4)ncnc32)c1", "note": "[GW784752X]", "Percent Control": 89}, {"smiles": "CC1=C(C(=O)Nc2ccc3[nH]ncc3c2)C(c2ccc(Cl)c(Cl)c2)CC(=O)N1", "note": "(centres unmarked) [GSK299115A]", "Percent Control": 84}, {"smiles": "COc1ccc(COc2ccc(Cc3cnc(N)nc3N)cc2OC)cc1", "note": "[GW632580X]", "Percent Control": 92}, {"smiles": "NS(=O)(=O)c1ccc(N/N=C2\\C(=O)Nc3ccc(Cl)cc32)cc1", "note": "[GW280670X]", "Percent Control": 100}, {"smiles": "COc1cccc(-c2c[nH]c3c(N/N=C/c4ccncc4)ncnc23)c1", "note": "[GW814408X]", "Percent Control": 84}, {"smiles": "COC(=O)Nc1nc2ccc(Oc3ccc(NC(=O)Nc4cc(C(F)(F)F)ccc4F)cc3)cc2s1.Cl", "note": "[GW693917A]", "Percent Control": 87}, {"smiles": "COc1ccc2c(-c3ccnc(Nc4cccc(OC(F)(F)F)c4)n3)cnn2n1", "note": "[GW810372X]", "Percent Control": 100}, {"smiles": "NS(=O)(=O)c1ccc(N/N=C2\\C(=O)Nc3ccc(-c4cnco4)cc32)cc1", "note": "[GW276655]", "Percent Control": 96}, {"smiles": "Cl.c1ccc(Cc2nc3ccc(Nc4ncnc5ccccc45)cc3[nH]2)cc1", "note": "[GR269666A]", "Percent Control": 100}, {"smiles": "C/C(Nc1ccc(S(N)(=O)=O)cc1)=C1/C(=O)Nc2ccccc21", "note": "[GW335962X]", "Percent Control": 94}, {"smiles": "COc1cc(N2CCN(C(C)C)CC2)ccc1Nc1nc(Nc2ccc(F)cc2C(=O)NC[C@@H](O)CO)c2cc[nH]c2n1", "note": "[GSK1392956A]", "Percent Control": 83}]}]}
